# Screening results from PubChem.
# The list is not random: actives were taken first. Their share in the collection is about 21%.
# CHX counter: counter-screen hit for Shiga toxin inhibitors, cycloheximide; max response, %; hit rate 12% among 300,000; AID 2314; cell reporter, cycloheximide protein synthesis inhibition counterscreen; in the data active = max response mostly above about 13%, no sharp cut-off; inactive = mostly below about 14%; note: read at 38.3 µM for the half of the compounds with a filed dose; 0% is about no effect
# Pf growth 96h: P. falciparum growth inhibition at 96 hour, primary screen for plastid delayed-death inhibitors; P. falciparum luciferase reporter growth, 96 h; Potency, µM (titrated, usually from 28.7 µM), without a hit: top-dose activity change, negative = inhibition, hits mostly inhibitors; hit rate 6.9% among 320,000; note: potency is the fitted concentration of half-maximal effect; % is set by controls: 0 for no effect and ±100 for the full control effect
#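 Plates of compound plus infected erythrocytes (2% hematocrit, 0.05% parasitemia final) incubate 96 hours, 37 C, 5% CO2. Detection reagent added; reduced luminescence from the parasites' luciferase reporter flags inhibition.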
# Pf growth 48h: P. falciparum growth inhibition at 48 hours (one generation); Potency, µM (highest dose often 28.7 µM), for the others: at the top dose activity change, negative = inhibition, most hits filed as inhibitors; P. falciparum luciferase growth in erythrocytes, 48 h; AID 504832; hit rate 5.9% among 310,000; note: potency is the fitted concentration of half-maximal effect; % is set by controls: 0 for no effect and ±100 for the full control effect
#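 First compound was added to culture medium, then infected red cells at 0.1% parasitemia and 2% hematocrit (final). After incubation at 37 C under 5% CO2, luciferase detection reagent was dispensed and light output recorded.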
# Shiga inhibitor: blocks Shiga toxin action in Vero cells | Vero cells, Shiga toxin protein synthesis inhibition reporter | inhibition, % at 38.7 µM | hit rate 9.2% among 290,000; in the data active = inhibition mostly above about 28%, no sharp cut-off; inactive = mostly below about 43%; note: 0% is about no effect
# NS1 inh: blocks influenza NS1 protein function. Potency, µM (doses to about 46.1 µM), inactives show at the highest dose activity, positive = more growth. hit rate 0.4% among 270,000. AID 2326; calls by dose curve; note: potency is the fitted concentration of half-maximal effect; actives are rising curves; nearly all actives have a fitted effect of over 50% in size
#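 OD600 was taken as the measure of yeast growth restored by compound in an NS1-expressing S. cerevisiae strain. Cells had been washed out of glucose medium and diluted 1:100 into galactose -URA medium, pH 6.0.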
# FBPA Giardia inh: blocks Giardia fructose-bisphosphate aldolase activity; purified Giardia FBPA; Potency, µM (doses to about 59.6 µM), without a hit: at the highest dose activity, negative = inhibition, hits mostly inhibitors; hit rate 0.71% among 290,000; AID 2451; note: potency is the fitted concentration of half-maximal effect; % is set by controls: 0 for no effect and ±100 for the full control effect; nearly all actives have a fitted effect of over 55% in size
# Target sequence (A8B2U2 whole entry, looked up): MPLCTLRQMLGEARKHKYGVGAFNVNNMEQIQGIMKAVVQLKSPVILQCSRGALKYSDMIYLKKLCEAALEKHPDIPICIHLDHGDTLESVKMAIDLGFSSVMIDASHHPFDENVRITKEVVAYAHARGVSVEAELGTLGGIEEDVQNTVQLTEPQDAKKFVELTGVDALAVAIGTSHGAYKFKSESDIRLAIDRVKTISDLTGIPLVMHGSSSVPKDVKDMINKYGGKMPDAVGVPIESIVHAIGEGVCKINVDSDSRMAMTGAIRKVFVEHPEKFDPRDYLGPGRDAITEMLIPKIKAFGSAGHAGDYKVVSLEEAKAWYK
#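 40 nM FBPA preincubated 10 min at RT with compound (up to 57.5 uM final), then substrate plus GAPDH/TPI/NAD/arsenate coupling and diaphorase/resazurin added. Fluorescence read after 20 min at RT, 525/598 nm.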
# * = called active by the depositor; ? = inconclusive; / = not tested or not shown; ! = not confirmed by another sample; [ ] = another dose, or the depositor's remark. Unless noted, calls come from the whole dose curve; as a rule, active = well fitted curve in the direction sought with a large enough effect; inconclusive = small, poorly fitted or top-dose-only effect, or another doubt; inactive = no such curve, though single readings can be large; an effect the other way counts as inactive or inconclusive.
SMILES,CHX counter,Pf growth 96h,Pf growth 48h,Shiga inhibitor,NS1 inh,FBPA Giardia inh
COc1nc(Cc2ccc(Cl)cc2)nc2ccccc12,-6.6,?,?,-13.7,/,0.6%
CCOc1ccccc1-c1noc(CCC(=O)Nc2cccnc2)n1,4.9,8.28µM*,10.9%,-1.7,12.6%,3.3%
CC(=O)N1CCN(C(=O)CCc2cc(C(C)(C)C)c(O)c(C(C)(C)C)c2)CC1,-2.7,13.1µM*,?,-23.6,12.8%,/
COc1ccc(NC(=O)C(=O)c2cn(CC(=O)N3CCCC3)c3ccccc23)cc1,8.7,-0.2%,3.2%,24.4,22.2%,/
CCN(CC)c1ccc(/C=C/C(=O)C2C(=O)C=C(C)OC2=O)cc1 (centres undefined),25.7*,2.4%,222.2%,99.9*,/,-3.5%
COc1ccc(NC(=O)c2cccs2)cn1,25.9*,102.0%,17.6%,61.5*,-48.9%,-1.8%
Cc1ncc(CN2CCCC(C(=O)c3ccc(C(C)(C)C)cc3)C2)s1 (centres undefined),9.9*,?,?,43.6,-4.2%,1.5%
O=C(NCc1ccco1)C1CCN(S(=O)(=O)c2cccc([N+](=O)[O-])c2)CC1,-1.8,-10.0%,9.28µM*,-4.9,3.8%,-1.5%
COc1ccc(CCN(C)S(=O)(=O)c2cn(C)c(=O)n(C)c2=O)cc1OC,/,-21.2%,8.3%,/,/,/
CCCOc1ccccc1/C=C1\SC(N)=NC1=O,1.9,11.7µM*,?,-7.8,-8.2%,-0.6%
O=C(Nc1cc2c3c(c1)CC(=O)N3CCC2)C1CCCCC1,/,16.7%,4.9%,/,/,/
CC1=C(C)CC(c2ccccc2)C(C(=O)c2ccccc2O)C1 (centres undefined),/,/,/,/,/,0.5%[12.9 µM]
C=CCn1c(SCC(=O)c2ccc(CNC(C)=O)o2)nc2ccccc2c1=O,0.5,14.7µM*,/,-3.0,26.3%,-15.4%
CCOc1ccc2nc(NC(=O)c3cnc(C)cn3)sc2c1,17.9*,?,/,23.8,-4.4%,0.2%
COC(=O)C1=C(c2ccc(C(C)=O)cc2)C[C@@H]2CC[C@H]1N2C(=O)NC1CC1,/,14.3%,-5.4%,/,/,/
COc1ccc(/C=C/C(=O)c2ccccc2)c(OC)c1,23.3*,3.6%,161.2%,74.1*,/,-2.2%
CC(=O)C1=C(C)NC(SCC(=O)c2ccc(F)cc2)=C(C#N)C1CC(C)C (centres undefined),63.4*,8.28µM*,?,87.6*,?,-17.6%
C=CCc1ccc(OCCCOc2ccc(C(=O)O)cc2)c(OC)c1,16.4,-3.2%,46.0%,44.9,-1.2%,29.5%
CCc1ccc(N(CC(=O)Nc2ccc(NC(C)=O)cc2)S(=O)(=O)c2ccccc2)cc1,4.9,?,13.1µM*,1.2,?,-10.4%
O=C(Nc1ncc(Cc2cccc(Cl)c2)s1)c1ccc([N+](=O)[O-])cc1,-3.0,13.1µM*,?,-6.5,5.6%,10.0%
COC(=O)C1=C(C)NC(C)=C(C(=O)OC)C1c1ccc2ccccc2n1,-1.9,/,-19.7%,-11.1,8.1%,18.3%
O=C(Cc1ccccc1[N+](=O)[O-])Nc1ccc(S(=O)(=O)N2CCCC2)cc1,0.3,?,-17.2%,-28.3,14.3%,/
CN(CC(=O)Nc1ccccc1Cl)C(=O)COC(=O)/C=C/c1cccc(C(F)(F)F)c1,/,-25.8%,?,/,/,/
CCCCc1c(C)c(C#N)c2nc3ccccc3n2c1Nc1c(C)n(C)n(-c2ccccc2)c1=O,-1.9,2.08µM*,1.85µM*,-20.6,-12.2%,/
CCCCC(=O)OCc1nc2ccccc2s1,27.9*,76.3%,394.7%,75.8,-4.5%,2.4%
SMILES,CHX counter,Pf growth 96h,Pf growth 48h,Shiga inhibitor,NS1 inh,FBPA Giardia inh
NNC(=O)c1ccc(CSc2nc3ccccc3[nH]2)cc1,6.2,?,-18.8%,32.5,9.9%,-6.8%
Cc1ccc(-c2cccc(NC(=O)C3C(C(=O)O)[C@@H]4C=C[C@H]3C4)c2)o1 (some centres undefined),18.2,6.2%,0.3%,32.5*,21.0%,-3.6%
COc1nnc(-c2ccc(N3CCOCC3)c(NC(=O)c3ccco3)c2)c2ccccc12,-2.1,13.0%,7.38µM*,-6.4,-59.1%,-0.3%
CCOC(=O)c1ccc(NC(=S)N2CCCC(C)C2)cc1 (centres undefined),13.0*,?,-3.3%,62.1*,-3.6%,3.2%
Cc1[nH]c2ccccc2c1C(=O)CN1CCC2(CC1)OCCO2,9.2,0.0%,0.928µM*,-1.8,-6.1%,-17.3%
CCOc1ccc(NC(=O)NNC(=O)c2cccnc2)cc1,4.0,2.4%,5.1%,-17.9,-15.8%,/
O=C(COc1ccc(Cl)cc1)NCc1nnc(SCC(=O)Nc2ccc(F)cc2F)o1,-2.1,-24.7%,23.4%,-26.0,/,0.1%
Cc1nc2sc(C#N)c(N)c2c2c1CCCC2,-1.1,11.7µM*,25.0%,-10.0,-57.9%,7.4%
CCOC(=O)C1CCCN(c2ncnc3c2cnn3-c2ccc(Cl)cc2)C1 (centres undefined),16.6*,?,?,23.9,-81.8%,10.9%
CN1C[C@H](C(=O)N[C@@]2(C)O[C@@]3(O)C4CCCN4C(=O)C(Cc4ccccc4)N3C2=O)C[C@H]2c3cccc4[nH]cc(c34)C[C@H]21 (some centres undefined),/,/,/,/,/,-2.4%
Cc1[nH]c(=O)c(C#N)c(C)c1CCC(=O)Nc1cc(S(C)(=O)=O)ccc1Cl,-4.1,63.9%,12.2%,-7.5,9.4%,-12.5%
COc1ccc(C2c3[nH]c4ccccc4c3C[C@H]3C(=O)N(CCCO)CC(=O)N23)c(OC)c1 (some centres undefined),0.9,-2.2%,-7.9%,-7.1,-5.9%,11.2%
CN(CC(=O)Nc1ccc(F)c(F)c1F)C(=O)c1ccc2c(c1)S(=O)(=O)N=C1CCCCCN12,/,-20.7%,?,/,/,/
COc1ccc(NC(=O)CN2CCc3ccccc3C2)c(OC)c1,12.8*,?,0.9%,-0.7,-8.0%,11.4%
O=C(Nc1ccc2c(c1)OCO2)c1cnc(Cl)c(Cl)c1,/,158.2%,113.8%,/,/,/
Cc1[nH]c2ccccc2c1C(=O)CN1CCC(C)CC1,-3.6,-34.6%,-0.8%,-10.4,2.6%,-7.0%
Cc1ccnc(N2C(=O)C3C4CC(C(Br)C4Br)C3C2=O)c1 (centres undefined),-0.9,9.28µM*,20.1%,-8.8,22.5%,1.4%
Cc1ccc(Cc2cnc(NC(=O)c3ccco3)s2)cc1,34.8*,/,200.7%,66.7*,-49.5%,0.8%
O=C(N=Nc1c(O)[nH]c2ccccc12)c1cccc(S(=O)(=O)N2CCCCC2)c1,12.3*,3.29µM*,9.28µM*,63.2*,?,-6.5%
CC(C)(C)c1ccc(OCC(=O)NNC(=O)c2cccnc2)cc1,-1.6,76.0%,-29.5%,14.0,0.5%,7.7%
Cc1cc(/C=C2\SC(N)=NC2=O)c(C)n1-c1ccccc1,36.3*,7.2%,14.7%,45.0,7.6%,-6.1%
